Data reported in PubChem BioAssay (NCI).
This is part of a sample that, as a whole, favours compounds with a hit. Of some 83,000 tested, about 20% had one in any assay.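 Growth was measured after 48 h exposure to one concentration of compound in 96-well plates. Values under 10 count as active.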 Activity calls are given as the source filed them.

Legend:
Assay in all cases: NCI-60 one-dose screen, 48 h (100 = growth as untreated, 0 = no growth, -100 = all killed)
Conditions in all cases: 10 µM unless noted
[1] = test system: SK-MEL-2 melanoma
[2] = test system: EKVX NSCLC
[3] = test system: SN12C renal
[4] = test system: UO-31 renal
[5] = test system: TK-10 renal
[6] = test system: ACHN renal
[7] = test system: CAKI-1 renal
[8] = test system: A498 renal
[9] = test system: CCRF-CEM leukemia
[10] = test system: MOLT-4 leukemia
[11] = test system: SR leukemia
[12] = test system: RPMI-8226 leukemia
[13] = test system: OVCAR-8 ovarian
[14] = test system: OVCAR-5 ovarian
[15] = test system: OVCAR-4 ovarian
[16] = test system: IGROV1 ovarian
[17] = test system: HS 578T breast
[18] = test system: NCI/ADR-RES ovarian
[19] = test system: OVCAR-3 ovarian
[20] = test system: SK-OV-3 ovarian

Measured: growth

CC(=O)c1c([Si](C)(C)C)c2cc(C#N)ccn2c1C(=O)c1ccc(Br)cc1
inactive: [1] 89.4% | [2] 86.9% | [3] 96.6% | [4] 77.2% | [5] 98% | [6] 82.1% | [7] 52% | [8] 78.9% | [9] 91.8% | [10] 85.3% | [11] 87.9% | [12] 92.1% | [13] 94.8% | [14] 79% | [15] 76.2% | [16] 68.7% | [17] 79.3% | [18] 88.6%

Cc1cccc(N2CCN(C3=C(Cl)C(=O)c4ncccc4C3=O)CC2)c1
inactive: [1] 99.9% | [2] 104% | [3] 75.1% | [4] 18.3% | [5] 117% | [7] 52% | [8] 103% | [12] 46.8% | [13] 80.6% | [14] 111% | [15] 67% | [16] 73.1% | [17] 70.6% | [18] 78.7%
active: [6] -32.9% | [9] 4.71% | [10] 9.85% | [11] 3.39%

Cc1ccc2c(n1)C(=O)C(Cl)=C(Nc1cc(C(F)(F)F)cc(C(F)(F)F)c1)C2=O
inactive: [1] 74.5% | [2] 78% | [3] 92.1% | [5] 106% | [7] 81.4% | [8] 80.4% | [13] 87.8% | [14] 109% | [16] 27.8% | [19] 37.3% | [17] 92.8% | [18] 99.7%
active: [4] 9.71% | [6] -64.9% | [9] 4.75% | [10] 9.31% | [11] 7.46% | [12] 6.65% | [15] -84.8%

CC(C)(C)Nc1nc2c(OCCc3ccccc3)cccn2c1-c1cccc(Oc2ccccc2)c1
active: [1] -26.2% | [4] 5.5% | [6] 7.39% | [7] 8.12% | [10] 5.42% | [11] 3.9% | [12] 4.94% | [18] 7.94%
inactive: [2] 13.5% | [3] 12.3% | [5] 21.8% | [8] 16.2% | [9] 15% | [13] 10.2% | [14] 17.7% | [15] 31.2% | [16] 34% | [19] 24% | [17] 13.9%

COc1ccc(N2CCN(C3=C(Cl)C(=O)c4ncccc4C3=O)CC2)cc1
active: [6] -18.7% | [9] 6.79% | [10] 4.55% | [11] 0.311%
inactive: [1] 95.1% | [2] 99.9% | [3] 84.7% | [4] 19.2% | [5] 99.6% | [7] 32.3% | [8] 103% | [12] 23.2% | [13] 74.8% | [14] 112% | [20] 81% | [16] 80.7% | [17] 70.2% | [18] 86.6%

CC(=C(c1ccc(OCCN(C)C)cc1)c1ccc(OCCN(C)C)cc1)c1ccc(Cl)cc1
active: [1] -59.4% | [2] -12.9% | [3] -33.3% | [4] -64.8% | [5] -72.4% | [6] -80.4% | [7] -81.5% | [8] -76.1% | [9] -45.2% | [10] -49.7% | [11] -36.1% | [12] -42.7% | [13] -46.9% | [14] -69% | [16] -76.8% | [19] -55.5% | [17] -32.5% | [18] -49.8%
inactive: [20] 77.5%

COc1ccc(/C=N/NC(=O)c2c(N)nn(C)c2Nc2ccccc2)cc1
active: [1] 7.07%
inactive: [2] 69.7% | [3] 57.6% | [4] 51.2% | [5] 89.2% | [6] 50% | [7] 39.8% | [8] 33.1% | [9] 38.5% | [10] 49.4% | [11] 18.9% | [12] 61.6% | [13] 70.8% | [14] 76.9% | [20] 49.6% | [16] 39.6% | [17] 38.1% | [18] 33%

O=C(CSc1nnc(-c2ccc(Cl)cc2)n1-c1ccccc1)Nc1cccc(F)c1
inactive: [1] 88.4% | [2] 42.2% | [3] 13.7% | [7] 14.1% | [8] 57.9% | [9] 91.3% | [10] 85.8% | [11] 37.2% | [12] 40.5% | [13] 35.7% | [14] 41.9% | [20] 78.6% | [16] 20.3% | [19] 51.9% | [17] 28% | [18] 37%
active: [4] -15.2% | [5] -14.7% | [6] -31.8%

CCc1cc2c(cc1Cl)nc1c(=O)[nH]c(=O)nc-1n2CCOCC(C)(C)C
inactive: [1] 96.6% | [2] 71.2% | [3] 79.8% | [4] 44.3% | [5] 160% | [6] 65.7% | [7] 70.8% | [8] 87.6% | [9] 89.6% | [10] 69.2% | [11] 35.8% | [12] 68.5% | [13] 72.2% | [14] 119% | [15] 52.5% | [16] 60.3% | [17] 101% | [18] 79.2%

CN1CCN(c2ccc(Nc3nc(NCCNS(=O)(=O)c4ccc5ccccc5c4)c4sccc4n3)cc2)CC1
inactive: [1] 103% | [2] 86.2% | [3] 79.6% | [4] 68.9% | [5] 127% | [6] 86.8% | [7] 69.5% | [8] 86.9% | [9] 41.9% | [10] 41.6% | [12] 49.8% | [13] 60.3% | [14] 90.1% | [15] 82.3% | [16] 82.3% | [17] 75% | [18] 90.3%
active: [11] -21.3%

COc1cc(/C=N\NC(=O)c2ccc3nc(-c4ccc(Br)cc4)[nH]c3c2)cc(OC)c1OC
inactive: [1] 60.2% | [2] 78.2% | [3] 63.4% | [4] 72.3% | [5] 58.9% | [6] 60.9% | [7] 33.2% | [8] 20.8% | [9] 25.8% | [10] 31.6% | [11] 37.9% | [12] 10.7% | [13] 45.6% | [14] 119% | [20] 68.3% | [16] 57.9% | [17] 38% | [18] 95.9%

Cc1nc(/N=C(N)/N=C(\N)c2cccc(Br)c2)sc1C
inactive: [1] 64% | [2] 60.2% | [3] 47.3% | [4] 52.5% | [5] 83.3% | [6] 49.9% | [7] 48.6% | [8] 43.5% | [9] 34% | [10] 39.7% | [11] 35.6% | [12] 55.1% | [13] 58.2% | [14] 71.1% | [20] 67.8% | [16] 52.3% | [19] 47.2% | [17] 73.1% | [18] 36.1%

O=C(Nc1cccc(Cl)c1)Nc1nc2cc([N+](=O)[O-])ccc2o1
inactive: [1] 45.5% | [2] 27.8% | [3] 35.3% | [4] 59.3% | [5] 94.9% | [6] 47.8% | [7] 62% | [8] 28.3% | [9] 25% | [10] 33.8% | [11] 57.8% | [12] 35.8% | [13] 33.9% | [14] 75.5% | [20] 74.3% | [16] 44.9% | [17] 71.4% | [18] 22.6%
active: [19] -0.896%

CC[C@H](CC[C@@H](C)[C@H]1CC[C@H]2[C@@H]3CC(=O)C4=CC(=O)/C(=C/c5ccc([N+](=O)[O-])cc5)C[C@]4(C)[C@H]3CC[C@]12C)C(C)C
inactive: [1] 114% | [2] 109% | [3] 98.4% | [4] 79.6% | [5] 104% | [6] 93.9% | [7] 90.8% | [8] 108% | [9] 56.1% | [10] 84.3% | [11] 84.3% | [12] 83.5% | [13] 100% | [14] 105% | [15] 108% | [16] 111% | [17] 119% | [18] 106%

C/C(=C(/C)C1CC1CCNC1CCC(NC(=O)OC(C)(C)C)CC1)c1ccccc1 (centres undefined)
active: [11] -25.5% | [12] 2.74%
inactive: [1] 95.9% | [2] 73.7% | [3] 76.2% | [4] 63.8% | [5] 108% | [6] 87.1% | [7] 53.6% | [8] 78% | [9] 54% | [10] 61.9% | [13] 81.6% | [14] 84.4% | [15] 78.5% | [16] 72.1% | [17] 84.1% | [18] 75.7%

CN(C)c1cccc2c(S(=O)(=O)Nc3cccc(-c4csc(NC(=O)CCCCCN5CCN(CCO)CC5)n4)c3)cccc12
inactive: [1] 99.7% | [2] 85% | [3] 80.1% | [4] 86.4% | [5] 120% | [6] 96.9% | [7] 86.1% | [8] 101% | [9] 72.8% | [10] 47.5% | [12] 47.2% | [13] 89% | [14] 88.7% | [15] 92.4% | [16] 86.1% | [17] 85.1% | [18] 103%
active: [11] -9.78%
